# Results: PubChem BioAssay (NCI)
# This is part of a sample that, as a whole, favours compounds with a hit. Of some 83,000 tested, about 20% had one in any assay.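 48-hour exposure, single concentration, 96-well plates; percent growth endpoint where 0 means no net growth. Active: below 10.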 Values without a mark were called inactive. Active and inactive are the calls of the source.
# Legend:
# Assay in all cases: NCI-60 one-dose screen, 48 h (100 = growth as untreated, 0 = no growth, -100 = all killed)
# Details in all cases: 10 µM unless noted
# NCI-H23 lung = system: NCI-H23 lung
# NCI-H226 lung = system: NCI-H226 lung
# NCI-H322M lung = system: NCI-H322M lung
# HOP-62 NSCLC = system: HOP-62 NSCLC
# NCI-H522 lung = system: NCI-H522 lung
# A549/ATCC NSCLC = system: A549/ATCC NSCLC
# 786-0 renal = system: 786-0 renal
# COLO 205 colon = system: COLO 205 colon
# DU-145 prostate = system: DU-145 prostate
# MALME-3M melanoma = system: MALME-3M melanoma
# MDA-MB-231 breast = system: MDA-MB-231 breast
# RXF 393 renal = system: RXF 393 renal
# SF-268 CNS = system: SF-268 CNS
# SF-295 CNS = system: SF-295 CNS
# SF-539 CNS = system: SF-539 CNS
# UACC-257 melanoma = system: UACC-257 melanoma
# M14 melanoma = system: M14 melanoma
# K-562 leukemia = system: K-562 leukemia
Compound,growth (NCI-H23 lung) [%],growth (NCI-H226 lung) [%],growth (NCI-H322M lung) [%],growth (HOP-62 NSCLC),growth (NCI-H522 lung),growth (A549/ATCC NSCLC) [%],growth (786-0 renal) [%],growth (COLO 205 colon),growth (DU-145 prostate) [%],growth (MALME-3M melanoma),growth (MDA-MB-231 breast) [%],growth (RXF 393 renal),growth (SF-268 CNS) [%],growth (SF-295 CNS),growth (SF-539 CNS),growth (UACC-257 melanoma),growth (M14 melanoma),growth (K-562 leukemia)
CCCCCCCCCCCC1=NC(C)(C)CN1C(C)C,49.8,89.1,97.7,54.6%,43%,61.1,54.5,-53.7% (active),68.9,59.8%,53.7,5.65% (active),71.9,62.6%,55.6%,-9.06% (active),-26.6% (active),–
O=S(=O)(Cc1ccc(Cl)cc1Cl)c1ccc(Cl)cc1,50.2,69.3,50.3,36.5%,-5.62% (active),30.7,30.2,8.87% (active),41,58%,49.8,-15.6% (active),67.8,2.18% (active),12.7%,77.4%,9.79% (active),10.5%
N#CCCn1cnc2c(N)ncnc21,101,95.9,123,94.6%,97.7%,99.9,96.7,120%,108,125%,94.2,120%,110,102%,97.8%,102%,102%,–
CCOC(=O)C1=C(C(=O)OCC)N(c2cc(OC)c(OC)c(OC)c2)C(N)=C(C#N)C1c1cc(=O)[nH]c2ccccc12 (stereo not drawn),104,96.7,97.3,92.4%,90.2%,105,101,111%,104,104%,87.8,99.5%,91.1,94.3%,87.7%,101%,105%,–
COc1ccc(-c2nn(C(=O)NCCN(C)C)cc2-c2ccncc2)cc1Cl,63.5,46.4,109,16%,28.2%,32.6,34.8,25.1%,77.6,53.8%,54.5,44.6%,44.8,24%,25.6%,64.4%,45.8%,16.5%
CCOCCNc1ccc(S(=O)(=O)c2ccc(N)cc2)cc1N,92.5,94.6,101,110%,96%,91.5,108,110%,119,109%,118,130%,97.1,96.2%,109%,92.8%,112%,107%
CCN(CC)c1ccc(/C=C2/NC(=O)NC2=O)cc1,44.6,81.5,79.1,53.4%,14.5%,59.1,48,3.89% (active),64.3,42%,57.5,50.3%,57,23.6%,6.57% (active),72.9%,8.99% (active),–
COc1cc(/C=C\c2cc(/C=C\c3ccc(O)c(OC)c3)n(C(=O)Nc3ccc(C(F)(F)F)cc3)n2)ccc1O,51.3,82.7,82.7,62.9%,7.32% (active),43,20.1,51.3%,47.6,52.3%,54.8,22.7%,37.1,83.4%,29%,25%,29.5%,9.45% (active)
ClCc1c(Cl)c(Cl)c(Cl)c(CCl)c1Cl,82.8,35,94,-28.8% (active),-64.6% (active),94.9,76.3,-87.4% (active),14.8,-40.3% (active),47.8,-75.9% (active),33.5,97.5%,97.6%,19.9%,35.5%,-20.8% (active)
